Experiment [1] in a line: qHTS RealTime-Glo MT Cell Viability Assay in HepG2 cells - 40 hour (AID 1224870). Also: nearly all actives have a fitted effect of over 50% in size. Put shortly: (§1)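 HepG2 cells mixed with RealTime-Glo MT reagents (NanoLuc plus cell-permeant prosubstrate) were seeded at 600 cells/well, incubated 5 h at 37 C/5% CO2, then pinned with compounds in DMSO; nonlytic luminescence tracked viability during 40 h treatment.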
In general terms: qHTS replaces the single test concentration by a dilution series.

The nature of experiment [2]: A CellTox Green Cytotoxicity Assay to monitor cytotoxicity in HEK293 cells - 40 hour (AID 1224871). Also: nearly all actives have a fitted effect of over 45% in size. Put shortly:
(§2)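 Seeding of HEK293 cells together with cytotoxicity dye preceded a 5 h incubation at 37 C/5% CO2. Test compounds in DMSO were then added and fluorescence monitored across 40 h.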

Experiment [3] is described as follows: qHTS RealTime-Glo MT Cell Viability Assay in HepG2 cells - 8 hour (AID 1224873). Also: nearly all actives have a fitted effect of over 55% in size. A digest of the protocol: as §1
A short description of experiment [4]: qHTS RealTime-Glo MT Cell Viability Assay in HEK293 cells - 40 hour (AID 1224874). Also: nearly all actives have a fitted effect of over 50% in size. Also: potency is read from the fitted curve at half-maximal effect. Particulars: RealTime-Glo luminescence; max response: hits give low values. Put shortly: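 Tox21 screen in HEK293 using RealTime-Glo MT chemistry, with cells and reagent co-dispensed. Luminescence proportional to viable cell number was captured at intervals during 40 h compound exposure at 37 C.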

A short description of experiment [5]: A CellTox Green Cytotoxicity Assay to monitor cytotoxicity in HEK293 cells - 24 hour (AID 1224875). Also: series mostly up to about 77 µM; nearly all actives have a fitted effect of over 45% in size. Put shortly:
as §2

Experiment [6] is described as follows: A CellTox Green Cytotoxicity Assay to monitor cytotoxicity in HepG2 cells - 16 hour (AID 1224876). Also: nearly all actives have a fitted effect of over 45% in size. A digest of the protocol:
(§3)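 Nonlytic assay: viable cells exclude the dye, so fluorescence scales with cell death. HepG2 at 600 cells/well, compounds added after 5 h, signal read across 40 h.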

A short description of experiment [7]: qHTS RealTime-Glo MT Cell Viability Assay in HepG2 cells - 32 hour (AID 1224877). Also: nearly all actives have a fitted effect of over 55% in size. Put shortly: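 HepG2 suspension premixed with RealTime-Glo reagents is plated at 600 cells per well and left 5 h at 37 C/5% CO2. Compounds in DMSO then go in, and bioluminescence reflecting viable cell number is recorded over 40 h.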
The nature of experiment [8]: A CellTox Green Cytotoxicity Assay to monitor cytotoxicity in HepG2 cells - 24 hour (AID 1224878). Also: nearly all actives have a fitted effect of over 45% in size. A digest of the protocol:
as §3

Experiment [9] is described as follows: A CellTox Green Cytotoxicity Assay to monitor cytotoxicity in HepG2 cells - 40 hour (AID 1224879). Also: nearly all actives have a fitted effect of over 40% in size. A digest of the protocol: as §3
Experiment [10] is described as follows: qHTS RealTime-Glo MT Cell Viability Assay in HEK293 cells - 16 hour (AID 1224872). Also: nearly all actives have a fitted effect of over 50% in size. Also: potency is read from the fitted curve at half-maximal effect. A digest of the protocol:
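Reads taken at 0, 8, 16, 24, 32 and 40 h from the same wells. HEK293 cells (600/well) carried RealTime-Glo reagents from seeding, with compound added after a 5 h settle at 37 C.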

Results filed as inconclusive are left out. Values without a mark were called inactive. Active and inactive are the calls of the source. Calls follow the shape of the dose curve; as a rule, active = well fitted curve in the direction sought with a large enough effect in the repeat runs; inconclusive = weak or mixed curves; inactive = no such curve, though single readings can be large; an effect the other way counts as inactive or inconclusive.
% is scaled to controls: 0 for no effect and ±100 for the full control effect.

As for `CN=C(NC#N)Nc1ccc(C2=NNC(=O)CC2C)cc1` (centres undefined), the call in [1], in experiment [3], in [5], in [6], in [7] and in experiment [8] was inactive. For the same molecule, the Potency entry in experiment [2] and in experiment [9] was “inactive” each time. In addition, the max response in experiment [4] was 11.7%.
As to `COC(=O)c1ccccc1C(=O)c1ccc(OCCN2CCCCC2)cc1`, the call in [1], in experiment [3], in [5], in experiment [7] and in [8] was inactive. The Potency result in [2] and in experiment [9] was “inactive” throughout. Moreover, in experiment [4], the max response was -12%.
`Cc1ccccc1OCC(O)CO` (centres undefined): the molecule was classed as inactive in [1], in experiment [3], in experiment [5], in experiment [6], in [7] and in experiment [8]. Moreover, the Potency entry in [2] and in experiment [9] was “inactive” each time. Further, the max response in experiment [4] is 1.4%.
Take `CC(C)(C)NC(N)=O`: the molecule was called inactive in experiment [1], in experiment [3], in [6], in experiment [7] and in experiment [8]. Besides, the Potency entry in experiment [2], in experiment [10] and in [9] was “inactive” each time. Besides, the max response in experiment [4] is 1.11%.
`CN(C)C(=O)CNC(=O)Cc1ccccc1`: the outcome in experiment [1], in experiment [3], in experiment [5] and in experiment [7] was inactive. The Potency result in experiment [2], in [10] and in experiment [9] was “inactive” each time. In experiment [4], the max response was 4.97%.
On to `O=C1c2ccccc2C(=O)N1CCl`, for which the molecule was classed as inactive in experiment [1], in experiment [3], in experiment [5], in experiment [6] and in [7]. Besides, the Potency entry in [10] and in [9] was “inactive” in each case. For the same molecule, the max response in experiment [4] is 1.28%.
Take `CCC(C)NC(N)=O` (centres undefined): the outcome in experiment [1], in [3], in experiment [5], in [6], in [7] and in experiment [8] was inactive. Besides, the Potency entry in [10] and in experiment [9] was “inactive” throughout. The max response in experiment [4] is 0.218%.
For `COc1cc2c(cc1OC)C(=O)CC2`, the result in experiment [1], in [3], in experiment [5], in experiment [6], in [7] and in experiment [8] was inactive. Moreover, the Potency entry in experiment [10] and in [9] was “inactive” throughout. The max response in [4] is -24.5%.
As for `CC(C)NCC(O)COc1ccc(COCCOC(C)C)cc1` (centres undefined), the call in [1], in [3], in experiment [5], in experiment [6] and in experiment [7] was inactive. The max response in experiment [4] was 3.86%. In addition, in [9], the Potency result was “inactive”.
Regarding `O=C(NCCc1c[nH]c2ccccc12)c1cccnc1`, the Potency result in experiment [2], in experiment [10] and in experiment [9] was “inactive” throughout. In addition, the result in experiment [3], in experiment [5], in [6], in experiment [7] and in experiment [8] was inactive. The max response in experiment [4] is -11.8%.
Take `NS(=O)(=O)c1cc2c(cc1Cl)CN(C1CCCCC1)C2=O`: the Potency entry in experiment [2] and in experiment [9] was “inactive” throughout. Also, the results for the Potency in [10] and in [4] were 10.7 µM (active) and 9.52 µM (active), respectively. The result in experiment [3], in experiment [5], in experiment [6], in experiment [7] and in experiment [8] was inactive.
Regarding `CCOc1cc(NC(C)=O)ccc1C(=O)OC`, the result in experiment [1], in [3], in [5], in experiment [6], in [7] and in experiment [8] was inactive. In addition, the Potency result in experiment [10] and in experiment [9] was “inactive” in each case. In addition, the max response in experiment [4] is -4.96%.
In the case of `O=C(OCc1ccccc1)C(=O)OCc1ccccc1`, the outcome in experiment [1], in [3], in experiment [5], in experiment [6] and in experiment [7] was inactive. Moreover, the Potency result in experiment [10] and in experiment [9] was “inactive” in each case. Moreover, in experiment [4], the max response is 1.62%.
Take `CC(C)=CCOC(=O)c1ccccc1`: the result in [1], in [3], in experiment [5] and in experiment [7] was inactive. The Potency result in [10] is “inactive”. In experiment [4], the max response was -0.369%.
As for `CC(C)C(=O)OCCc1ccccc1`, the molecule was called inactive in [1], in experiment [3], in experiment [5], in experiment [6], in [7] and in experiment [8]. The Potency result in experiment [10] and in experiment [9] was “inactive” each time. Besides, in experiment [4], the max response is -2.86%.
In the case of `CC(=O)Nc1ccc(S(=O)(=O)Nc2ccc([N+](=O)[O-])cc2)cc1`, the outcome in experiment [1], in experiment [3], in [5], in experiment [6], in experiment [7] and in [8] was inactive. Moreover, in experiment [4], the max response is -8.9%. Also, the Potency result in [9] is “inactive”.
In the case of `CC(C)C(=O)OCc1cccc(OC(=O)[C@@H]2N3C(=O)[C@@H](NC(=O)Cc4ccccc4)[C@H]3SC2(C)C)c1`, the outcome in experiment [1], in [3], in [5], in [6], in experiment [7] and in experiment [8] was inactive. Also, in experiment [4], the max response was 0.269%. Also, the Potency entry in experiment [9] is “inactive”.
For the molecule `CC(C)(C)c1n[nH]c(=S)n(N)c1=O`, the call in [1], in [3], in experiment [5], in experiment [6], in [7] and in [8] was inactive. Also, in [4], the max response is 2.54%. Also, in experiment [9], the Potency entry is “inactive”.
`CCOC(=O)c1ccc(OC(=O)CCCCCN=C(N)N)cc1`: the call in experiment [1], in experiment [3], in [5], in [6] and in experiment [7] was inactive. In addition, the Potency entry in [10] and in experiment [9] was “inactive” each time. For the same molecule, in experiment [4], the max response is -15.8%.
Turning to `Cc1cc2cc3c(C)cc(=O)oc3c(C)c2o1`, the result in experiment [1], in experiment [3], in experiment [5], in experiment [6], in experiment [7] and in [8] was inactive. Also, the Potency entry in experiment [10] and in [9] was “inactive” throughout. Besides, the max response in experiment [4] was -18.2%.
For the molecule `O=C(O)CCSSCCC(=O)O`, the call in experiment [1], in [3], in [5], in [6], in [7] and in experiment [8] was inactive. Also, the Potency result in experiment [10] and in experiment [9] was “inactive” throughout. Further, the max response in experiment [4] is 7.07%.
`BrCCCCCBr`: the Potency result in experiment [2], in [10] and in experiment [9] was “inactive” throughout. Further, the call in experiment [3], in [5], in [6], in [7] and in experiment [8] was inactive. Further, the max response in [4] was 19.9%.
In the case of `CCCCNC1CC(C)(C)NC(C)(C)C1`, the call in [1], in [3], in experiment [5], in [6], in experiment [7] and in [8] was inactive. Moreover, the Potency entry in [10] and in experiment [9] was “inactive” throughout. Further, the max response in experiment [4] is 10.4%.

Source of the values: PubChem BioAssay (Tox21).
